Assay outcomes from PubChem BioAssay.
JMJD2A Tudor inh = JMJD2A Tudor domain (human) inhibition; O75164; AlphaScreen JMJD2A-Tudor / H3K4me3 peptide binding; Potency, µM (top dose mostly 114 µM), inactives show at the top dose activity change, negative = inhibition, actives largely listed as inhibitors; actives 4.4% (n = 390,000); AID 504339; note: % is set by controls: 0 for no effect and ±100 for the full control effect; nearly all actives have a fitted effect of over 50% in size
TDP1 block = blocks human tyrosyl-DNA phosphodiesterase 1; Q9NUW8; recombinant TDP1, AlphaScreen DNA substrate cleavage; Potency, µM (top dose mostly 130 µM), without a hit: at the top dose activity change, negative = inhibition, usual class: inhibitors; actives 0.28% (n = 350,000); note: % is set by controls: 0 for no effect and ±100 for the full control effect; nearly all actives have a fitted effect of over 40% in size
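Steps: enzyme plus compound, 15 min RT; add biotin/phosphotyrosine-FITC oligonucleotide (15 nM final), react 5 min; add donor/acceptor beads (10 ug/ml final), 10 min; read AlphaScreen. Tdp1 at 1 nM final.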
HP1b chromo inh = blocks HP1-beta chromodomain binding to methylated histone tails; P83916; actives 0.56% (n = 390,000); AID 540317; AlphaScreen HP1-beta / biotin-H3K9me3 peptide binding; Potency, µM (top dose mostly 114 µM), without a hit: at the top dose activity change, negative = inhibition, usual class: inhibitors; note: nearly all actives have a fitted effect of over 70% in size
Target sequence (P83916 whole entry, looked up): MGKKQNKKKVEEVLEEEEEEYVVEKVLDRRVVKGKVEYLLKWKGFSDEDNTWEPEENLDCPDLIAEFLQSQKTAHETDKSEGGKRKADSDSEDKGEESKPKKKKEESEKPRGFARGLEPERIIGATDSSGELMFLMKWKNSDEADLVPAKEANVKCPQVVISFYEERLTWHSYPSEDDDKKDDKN
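AlphaScreen: HP1-beta (50 nM) preformed 30 min with biotin-H3(1-18)K9me3 peptide (50 nM) in PBS pH 7.4, 0.01% Tween-20. Compound added for 30 min at RT, then streptavidin donor/nickel chelate acceptor beads (10 ug/mL) for 30 min.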
Sfp inh = inhibitors of Bacillus subtilis Sfp phosphopantetheinyl transferase | actives 3.5% (n = 310,000) | Biochemical Sfp PPTase activity, qHTS | Potency, µM, without a hit: largest response in the series, negative = inhibition, usual class: inhibitors | Q9F4F7;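 note: the enzyme is Sfp with the accession as filed and its product quenches rhodamine fluorescence; 0% = enzyme reaction without inhibitor and -100% = no enzyme wells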
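Reaction rates are the 30-min fluorescence difference (ex 525, em 598 nm) in wells containing 15 nM Sfp, 5 uM rhodamine-CoA and 12.5 uM BHQ-2-YbbR at pH 7.6 with 10 mM MgCl2.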
G9a inh = blocks human histone lysine methyltransferase G9a; Q96KQ7; G9a H3K9 monomethylation, AlphaScreen, 2 h; Potency, µM (top dose mostly 102 µM), for the others: at the highest dose activity, negative = inhibition, usual class: inhibitors; actives 8.8% (n = 350,000); AID 504332; note: % is set by controls: 0 for no effect and ±100 for the full control effect; nearly all actives have a fitted effect of over 75% in size
Target sequence (Q96KQ7 913-1193 limits assumed): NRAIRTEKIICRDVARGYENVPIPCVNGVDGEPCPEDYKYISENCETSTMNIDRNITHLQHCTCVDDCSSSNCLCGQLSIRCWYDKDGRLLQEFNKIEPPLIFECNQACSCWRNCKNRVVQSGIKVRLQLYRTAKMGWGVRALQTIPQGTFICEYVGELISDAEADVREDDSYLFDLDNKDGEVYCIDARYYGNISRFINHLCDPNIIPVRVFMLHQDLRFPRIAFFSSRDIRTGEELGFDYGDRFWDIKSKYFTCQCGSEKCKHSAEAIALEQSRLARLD
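AlphaScreen detection with an anti-monomethyl H3K9 antibody quantified product after a 2 h room-temperature reaction containing 500 nM biotinylated H3K9 peptide, 20 µM SAM and 20 nM enzyme, which had been preincubated 15 min with compound.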
BAZ2B inh = BAZ2B (human) inhibition; AlphaScreen BAZ2B-H3K14Ac peptide displacement; Q9UIF8; AID 504333; actives 4.4% (n = 360,000); Potency, µM (doses to about 114 µM), inactives show at the top dose activity change, negative = inhibition, most hits filed as inhibitors; note: % is set by controls: 0 for no effect and ±100 for the full control effect; nearly all actives have a fitted effect of over 60% in size
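Compounds, titrated to a top concentration of 110 uM, were incubated 30 min at room temperature with preformed BAZ2B/acetyl-K14 H3 peptide complex (50 nM each). Proximity signal was measured by AlphaScreen after 20 min with beads.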
* hit, by the source's call; ? = inconclusive; nt = not tested or not shown; ! = a repeat was not active; [ ] = dose if it differs, or a comment. Only some compounds are listed: those with a hit (about 12% of all), similar ones and a draw of the others. Calls come from the whole dose curve; as a rule, active = well fitted curve in the direction sought with a large enough effect; inconclusive = small, poorly fitted or top-dose-only effect, or another doubt; inactive = no such curve, though single readings can be large; an effect the other way counts as inactive or inconclusive. Potency is the fitted concentration of half-maximal effect.

SMILES	JMJD2A Tudor inh	TDP1 block	HP1b chromo inh	Sfp inh	G9a inh	BAZ2B inh
Clc1cc(Br)ccc1OCCCNCc1ccccc1	2.8µM*	-11%	?	-22%	7.1µM*	?
O=c1oc(-c2cccs2)nc2sc3c(c12)CCCC3	-3%	-2%	31%	8%	12%	5%
COc1cccc(OCc2cc(/C=N/Nc3ccc(C(=O)O)cc3)ccc2OC)c1	56µM*	3%	16%	-5%	?	56µM*
COc1ccc(C(NC(=O)/C=C/c2ccco2)c2ccc(OC)c(OC)c2)cc1 (stereo unspecified)	-16%	3%	-1%	20µM*	18µM*	?
Cc1cccc2sc(NNC(=O)c3ccc(S(=O)(=O)N4CCCC(C)C4)cc3)nc12 (stereo unspecified)	11µM*	7%	-24%	?	25µM*	11%
O=C(O)C(Cc1c[nH]c2ccccc12)N1C(=O)C2C3c4ccccc4C(c4ccccc43)C2C1=O (stereo unspecified)	-11%	-3%	18%	20%	25µM*	?
CC(=O)c1cc(F)ccc1OCC(=O)Nc1ccc2c(c1)OCO2	-11%	0%	11%	nt	nt	nt
CSCC[C@H](NC(=O)c1cc2c([nH]c3ccccc32)c(-c2ccccc2)n1)C(=O)O	-24%	nt	8%	13%	-21%	?
COc1cccc(C(=O)Oc2ccc(/C=N/Nc3ccc(C(=O)O)cc3)cc2OC)c1	?	nt	-6%	?	nt	50µM*
COc1ccc(-c2csc(Nc3ccccc3)[n+]2Cc2ccccc2)cc1	-3%	5%	?	-15%	16µM*	nt
CC(C)COP(=O)(c1ccc(N(C)C)cc1)C(O)c1ccc(N(C)C)cc1 (stereo unspecified)	?	nt	1%	10%	40µM*	-36%
Cc1cccc(C(=O)OCc2cc(=O)n3nc(C4CC4)sc3n2)c1	1%	-1%	25%	nt	-3%[59 µM]	0%
O=C(N/N=C/c1cc2c(cc1Br)OCO2)c1ccccn1	-28%	-3%	9%	-9%	1%	-31%
Nc1ncnc2nc(Cl)[nH]c12	nt	7%[56.1 µM]	nt	-20%	nt	nt
O=C(CN(C(=O)CCC(=O)Nc1ccccn1)c1ccc(F)cc1)NCc1ccco1	-9%	3%[0.0935 µM]	27%	6%	1%	-15%
O=C(Cc1csc2ccccc12)NCc1ccc(F)cc1	-11%	3%	11%	nt	3%[59 µM]	-2%
O=C(NCc1ccccc1)c1ccc2c(c1)CCN2S(=O)(=O)c1ccccc1	-16%	5%	2%	nt	4%[59 µM]	1%
O=C(O)c1cc(-c2ccccc2)n[nH]1	-6%	2%	50%	-1%	13%[59 µM]	8%
O=C(O)c1ccc2c(c1)S(=O)(=O)c1ccccc1C2=O	-18%	nt	39%	1%	45µM*	-32%
COc1cccc(-c2n[nH]c(=S)n2Cc2ccco2)c1	20µM*	nt	-23%	32µM*	3.2µM*	-36%
O=C(O)c1ccc(COc2ccccc2/C=C2\NC(=O)N(Cc3ccccc3F)C2=O)cc1	40µM*	0%	?	?	?	-23%
CC(C)CN1C(=O)/C(=C/c2c(N3CCc4ccccc4C3)nc3ccccn3c2=O)SC1=S	nt	7%	nt	4%	35µM*	-38%
COC(=O)[C@H](COC(C)(C)C)NC(=O)O[C@@H]1C(=O)c2cc(OC)ccc2O[C@H]1c1cccc(OC)c1	nt	3%	nt	-3%	nt	nt
CCOc1ccc(NC(=O)CC2C(=O)N(CC)C(=S)N2CCNC(C)=O)cc1 (stereo unspecified)	-7%	-3%	13%	2%	-6%	4%
COc1ccccc1C(=O)NCC(c1ccco1)N1CCc2ccccc21 (stereo unspecified)	?	3%[0.505 µM]	5%	nt	50µM*	50µM*
COc1ccc(/C=C/c2nc(C#N)c(NC3CCCCC3)o2)cc1OC	11%	7%	4%	nt	11%[59 µM]	-38%
Cc1ccc(Nc2cc(C)c3c(O)cccc3n2)cc1C	?	10%	-21%	50µM*	nt	45µM*
